Compound activity (PubChem)
tim23-1 inh: growth inhibitors of tim23-1 mutant yeast. S. cerevisiae tim23-1 growth, BacTiter-Glo luminescence, 24 h. 330,000 compounds, 1.3% hits. AID 463212. inhibition, % at 20 µM;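 active means growth inhibition of the mutant yeast at or above 50%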;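 further: temperature-sensitive mutant grown at 25 °C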
EBI2 antag: EBI2 (human) antagonism | EBI2 beta-arrestin recruitment, luminescence, 7a,25-OHC stimulated | inhibition, % at 5 µM | 360,000 compounds, 0.81% hits; in the data active means inhibition above about 38%;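 further: enzyme fragment complementation signal reports receptor beta-arrestin coupling in cells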
Target sequence (P32249 whole entry, looked up, the tested form may be a part): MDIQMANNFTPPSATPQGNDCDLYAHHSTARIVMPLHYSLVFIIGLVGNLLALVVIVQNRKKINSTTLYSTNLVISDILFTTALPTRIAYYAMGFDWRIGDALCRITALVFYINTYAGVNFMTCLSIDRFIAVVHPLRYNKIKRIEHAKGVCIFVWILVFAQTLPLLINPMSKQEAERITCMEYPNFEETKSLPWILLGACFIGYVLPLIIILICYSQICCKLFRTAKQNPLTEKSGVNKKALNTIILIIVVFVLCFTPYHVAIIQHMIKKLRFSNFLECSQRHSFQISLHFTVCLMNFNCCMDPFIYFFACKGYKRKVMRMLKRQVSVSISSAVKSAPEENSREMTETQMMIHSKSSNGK
tim10-1 inh: growth inhibitors of tim10-1 mutant yeast; S. cerevisiae tim10-1 ts strain growth, BacTiter-Glo, 24 h; inhibition, % at 20 µM; 330,000 compounds, 2.2% hits;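 active means inhibition of at least 40%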;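 further: mutant grown at 25 °C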
SKKanGAS inh: inhibitors of SKKanGAS S. pyogenes growth in kanamycin (SK-promoter or general growth effect). BacTiter-Glo, 6 h. inhibition, % at 7.5 µM. 300,000 compounds, 1.3% hits. AID 1662;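 active means mean replicate score, as percent of positive control median, at least 50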;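 further: strain carries kanamycin resistance gene driven by streptokinase promoter and grows in 40 µg/ml kanamycin; loss of luminescence reflects streptokinase promoter inhibition or plain growth inhibition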
PfHsp90 yeast 2: growth inhibition of yeast expressing Plasmodium Hsp90. inhibition, % at 9.4 µM. S. cerevisiae expressing PfHsp90, BacTiter-Glo ATP, 48 h; yeast lacking PDR1 and PDR3 efflux regulators. 310,000 compounds, 0.32% hits. AID 504621;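 active means every replicate shows inhibition above about 80%, whatever the replicate mean, limit read from the data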
TIM10 inh: growth inhibitors of TIM10 yeast strain; S. cerevisiae TIM10 strain growth, BacTiter-Glo luminescence, 24 h; 330,000 compounds, 1.4% hits; AID 463195; inhibition, % at 10 µM;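 active means inhibition of 40% or more at the single tested concentration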;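 further: wild-type TIM10 isogenic control strain grown at permissive 25 °C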
tim10-1 conf: tim10-1 yeast growth inhibition, confirmed; S. cerevisiae tim10-1 ts strain growth, BacTiter-Glo, 24 h; shares compounds with tim10-1 inh; inhibition, % at 20 µM; 7,400 compounds, 56% hits;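 active means inhibition of yeast growth at or above a set limit in either of two repeat tests at 20 µM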;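 further: tim10-1 mutant grown at permissive 25 °C to find synthetic lethal compounds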
A number is an active result; 0 = inactive; - = no result given. Shown are actives, neighbours in structure and some others; about 4.7% of the full set was active somewhere.

SMILES	tim23-1 inh	EBI2 antag	tim10-1 inh	SKKanGAS inh	PfHsp90 yeast 2	TIM10 inh	tim10-1 conf
O=C(c1cccc(F)c1)N1CCN(c2cccc(C(F)(F)F)c2)CC1	0	0	0	0	0	0	-
N#CC(C#N)=CC1=C2OC(c3ccccc3)=CC(c3ccccc3)=C2CCC1	0	0	48	0	0	0	0
CCOC(=O)c1oc2ccc(CNC3CCCCC3)c(Cl)c2c1C	0	0	41	0	0	0	0
O=C(CSc1nnnn1-c1ccccc1)N1CCCc2ccccc21	0	0	43	0	0	0	0
COc1ccccc1/C=C/[C@@H]1C[C@H]2CN(Cc3cccc(Cl)c3)C(=O)[C@]23CCCN13	0	0	43	0	0	0	0
COc1ccc(OC)c(NC(=O)Cc2coc3ccc4ccccc4c23)c1	0	0	41.8	0	0	0	0
CCOc1ccccc1NC(=O)/C=C/C(N)=O	0	0	40	0	0	0	34
O=[N+]([O-])c1ccc(N=NN(CCO)CCO)cc1	0	0	0	0	0	0	-
CCN/N=C(\Cc1nc2ccccc2[nH]1)c1ccccc1	0	0	0	0	0	0	-
COc1ccc(OCCCC(=O)ON=C(N)c2ccccc2C)cc1	0	0	44.1	-	0	0	55.9
CCOC(=O)[C@H]1[C@H]2COc3ccc(OC)cc3[C@@H]2N2C(=O)CN(C)C(=O)[C@@]12C	0	0	0	-	0	0	-
O=C(NNC(=S)Nc1cccc(C(F)(F)F)c1)c1ccncc1	-	0	-	-	-	-	-
CCC(=O)N1N=C(c2ccc(Cl)cc2)CC1c1ccco1 (stereo not drawn)	0	0	0	0	0	0	-
CCOc1ccc2nc(S(=O)(=O)NC(=O)C3(C)CCN3C(=O)c3cccc(F)c3)sc2c1 (stereo not drawn)	-	0	-	-	-	-	-
O=C(CSc1n[nH]c(-c2ccccc2O)n1)N1CCCc2ccccc21	0	0	45	0	0	0	0
N#CC1=C(SCC(N)=O)NC2=C(C(=O)c3ccccc32)C1c1ccc(Cl)cc1 (stereo not drawn)	0	0	44	0	0	0	0
Cc1nc(SCC(N)=O)c([N+](=O)[O-])[nH]1	0	0	0	0	0	0	-
CC(=O)O[C@]1(C(C)=O)CCC2C3C=C(C)C4=CC(=O)CC[C@]4(C)C3CC[C@@]21C (stereo partly drawn)	0	0	0	0	0	0	-
N=c1c2c(-c3ccccc3)c(-c3ccccc3)n(Cc3ccco3)c2ncn1CCO	0	0	43.0	0	0	0	0
COc1ccc(CCNC(=S)NC(=O)c2cccc([N+](=O)[O-])c2)cc1OC	0	0	41	0	0	0	0
O=C(Nc1ccc(Cl)cc1)NC1CCCCC1Cc1ccco1 (stereo not drawn)	0	0	47	0	0	0	41
O=C(NNC(=S)Nc1cccc(Cl)c1)c1ccccc1OC(F)F	0	0	43	0	0	0	0
Cc1nc(Oc2ccccc2)c2ccccc2n1	0	0	0	0	0	0	-
Cc1cc(OCc2nnc(SCC(=O)O)n2-c2ccccc2)ccc1Cl	0	0	0	0	0	0	-
Cc1ccc(-c2nc(NCc3cccnc3)c3ccccc3n2)cc1	0	0	45.5	0	0	0	0
SMILES	tim23-1 inh	EBI2 antag	tim10-1 inh	SKKanGAS inh	PfHsp90 yeast 2	TIM10 inh	tim10-1 conf
Cc1ccc(C)c(OCCC(=O)OCC(=O)N2CCN(S(=O)(=O)c3ccc(Cl)cc3)CC2)c1	0	0	44.8	0	0	0	29.4
Oc1ccc(-c2nnc(SCC3CCCCC3)o2)cc1	0	0	43.9	0	-	0	0
CC(c1ccccc1)n1c(-c2ccncc2)n[nH]c1=S (stereo not drawn)	0	0	0	0	0	0	-
Cc1ccc(N2C(=O)CSC2c2cccnc2)c(Cl)c1 (stereo not drawn)	0	0	0	0	0	0	-
CCOc1ccc(N2C=Nc3ccc(OCC)cc3C2)cc1	0	0	42	0	0	0	0
c1ccc2c(-c3[nH]ncc3CNCCCn3ncc4ccccc43)cccc2c1	0	0	0	0	0	0	-
CC1(C(=O)NCc2ccccc2Br)CCN1Cc1ccc2ccccc2c1 (stereo not drawn)	-	0	-	-	-	-	-
CCCn1c(CC)nc([N+](=O)[O-])c1S(=O)(=O)c1ccccc1	0	0	54	0	0	0	43
c1ccc(Nc2ncnc3sc4c(c23)CCC4)cc1	0	0	0	0	0	0	-
COc1ccccc1N(C)C(=O)c1cc(S(=O)(=O)N2CCCC2)cn1C	0	0	0	0	0	0	-
COc1cccc2sc(Nc3nc4ccc(NC(C)=O)cc4s3)nc12	-	0	-	0	0	-	-
N#Cc1ccccc1NC(=O)CSc1nnc(-c2ccccc2O)n1-c1ccccc1	0	0	41.8	0	-	0	0
c1ccc(-c2nc3nc4ccccc4nc3n2Cc2ccco2)cc1	0	0	41	0	0	0	0
Cc1cc(Sc2ccc([N+](=O)[O-])cn2)ccc1Br	0	0	0	0	0	0	-
CCCOc1ccc(C(=O)NNC(=S)NC(=O)c2cc(-c3ccc(Cl)cc3)nc3ccccc23)cc1	0	0	46.3	99.3	0	0	35.9
CCNC(=O)C1CCCN(C(=O)c2cccc(Cl)c2)CC1 (stereo not drawn)	-	0	-	-	-	-	-
CCCCCCC(=O)c1c(C)[nH]c(C(=O)OCC)c1C	0	0	40	0	0	0	0
O=C(Nc1cccc(Cl)c1)c1csc(-c2ccccc2)n1	0	0	44	0	0	0	0
CC(C)C(=O)Nc1nnc(SCC(=O)NC2CCCC2)s1	0	0	0	0	0	0	-
CN(CC(=O)Nc1ccc(F)c(Cl)c1)S(=O)(=O)c1ccc2c(c1)n(C)c(=O)c(=O)n2C	0	0	0	0	0	0	-
COc1ccc(-c2nn(-c3ccccc3)cc2/C=C(\CC(=O)O)c2nc3ccccc3s2)cc1OC	0	0	71.4	0	0	0	41.5
CCOc1ccccc1Nc1nc(-c2sc(C)nc2C)cs1	0	0	47	0	0	0	0
CCc1nc2c(OCc3ccc(C(=O)N(C)C)cc3)cccn2c1N(C)C(=O)c1ccc(C)cc1	-	0	-	-	-	-	-
COc1ccc(C(=O)O/N=C(\N)c2ccccc2Cl)cc1OC	0	0	63	0	0	0	52
c1ccc2[nH]c(NN=C3CCCCCC3)nc2c1	0	0	0	0	0	0	-
